# Experimental data published in PubChem BioAssay (Tox21).
# “And” between values parts separate entries of the source, which are not always exact repeats. Equal entries are not always repeated. Records with an inconclusive call do not appear. The source made the active and inactive calls. The call rests on the fitted dose curve; in most records, active means well fitted inhibition curve with a large enough effect in the repeat runs; inconclusive means weak or mixed curves; inactive means no such curve, though single readings can be large or run the other way.
# Molecular target: Cytochrome P450 2C9 (Homo sapiens) (UniProt P11712)
# Experiment: Cytochrome P450 Family 2 Subfamily C Member 9 (CYP2C9) small molecule antagonists: luciferase reporter qHTS assay (AID 1671198); further: nearly all actives have a fitted effect of over 50% in size
# Conditions: P450-Glo CYP2C9 enzyme assay, luciferin luminescence; series mostly up to 115 µM
# Excerpt: U.S. Tox21 Program National Center for Advancing Translational Sciences [NCATS] U.S. Environmental Protection Agency [EPA] National Institutes of Environmental Health Sciences [NIEHS] National Toxicology Program [NTP] U.S. Food and Drug Administration [FDA] Tox21 Assay Overview: Cytochrome P450 (CYP) enzymes are membrane-bound hemeproteins that play a key role in metabolism of drugs and xenobiotics. Evaluation of the effect of chemicals on CYP isozymes is useful to minimize the adverse drug reactions and toxicities in drug development process. Tox21 chemicals were tested for their effect on CYP enzyme activities by using P450-Glo (TM) screening systems (Promega Corporation, Madison, WI). These systems provide a luminescent method containing proluciferin substrates and are converted to luciferin products by CYP isozymes. The luciferin products formed are detected with a luciferin detection reagent, and the amount of light produced is proportional to CYP activity. P450-Glo (TM) CYP2C9 screening system (Catalog. No. V9790) was used to detect the compounds that interfere in CYP2C9 activity.
# Tox21 Assay Protocol Summary: Two ul of enzyme-substrate mix was dispensed into medium binding white/solid 1536-well plates (Greiner Bio-One North America Inc., Monroe, NC) using a BioRaptr Flying Reagent Dispenser (FRD, Beckman Coulter, Brea, CA). […] The assay plates were incubated at room temperature for 10 min. Then 2 ul of NADPH regeneration solution was added to each well of the assay plates using an FRD and incubated at 37C for 1 h. The reaction was stopped by adding 4 ul of detection reagent using an FRD and after 20 min incubation at room temperature the luminescence signal was measured using a ViewLux plate reader (Perkin Elmer, Shelton, CT). Data were expressed as relative luminescence units.
# Potency means the concentration at half of the fitted maximal effect.
# Sequence of Cytochrome P450 2C9 (Homo sapiens) (P11712 whole entry, looked up): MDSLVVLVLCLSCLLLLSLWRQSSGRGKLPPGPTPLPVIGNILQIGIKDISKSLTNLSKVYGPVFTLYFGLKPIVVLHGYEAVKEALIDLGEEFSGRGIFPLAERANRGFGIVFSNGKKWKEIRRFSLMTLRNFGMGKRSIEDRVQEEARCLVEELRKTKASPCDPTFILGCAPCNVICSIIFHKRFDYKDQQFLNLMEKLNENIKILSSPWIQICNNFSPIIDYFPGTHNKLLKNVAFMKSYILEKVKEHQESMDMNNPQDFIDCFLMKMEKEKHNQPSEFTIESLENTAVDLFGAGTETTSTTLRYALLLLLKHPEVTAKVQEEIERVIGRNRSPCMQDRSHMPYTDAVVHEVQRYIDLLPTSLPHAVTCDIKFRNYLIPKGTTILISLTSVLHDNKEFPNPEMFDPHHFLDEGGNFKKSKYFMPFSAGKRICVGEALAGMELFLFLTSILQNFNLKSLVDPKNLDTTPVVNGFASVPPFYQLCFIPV
row,SMILES,Potency
1,II,31.7 µM (active)
2,NC(=O)CI,63.8 µM (active)
3,CCOP(=S)(OCC)SCSCC,35.6 µM (active)
4,C(=NC1CCCCC1)=NC1CCCCC1,inactive
5,N#CCc1ccccc1,inactive
6,N#Cc1cc(I)c(O)c(I)c1,22.4 µM (active)
7,ClC=C(Cl)Cl,inactive
8,CCCCC(CC)COP(=O)(Oc1ccccc1)Oc1ccccc1 (stereo not given),3.99 µM (active)
9,CC(C)(C)c1cc([N+](=O)[O-])cc([N+](=O)[O-])c1O,17.8 µM (active)
10,O=[N+]([O-])c1ccccc1CCl,inactive
11,CCCN(CCC)c1c([N+](=O)[O-])cc(S(C)(=O)=O)cc1[N+](=O)[O-],28.3 µM (active)
12,CN1C[C@H](CNC(=O)OCc2ccccc2)C[C@@H]2c3cccc4c3c(cn4C)C[C@H]21,inactive
13,CCCCCCC#N,inactive
14,COc1nn(C(=O)NS(=O)(=O)c2ccccc2OC(F)(F)F)c(=O)n1C,32.5 µM (active)
15,CC(Cl)Cl,inactive
16,CCOP(=S)(OCC)SCn1nnc2ccccc2c1=O,0.633 µM (active)
17,Cn1cc[n+](C)c1 (tested in a mixture with another compound),inactive
18,O=[N+]([O-])c1cc(C(F)(F)F)cc([N+](=O)[O-])c1Cl,17.9 µM (active)
19,C=C(C#N)CCC#N,inactive
20,O=C(CCl)c1ccc(Cl)cc1Cl,12.6 µM (active) and 17.4 µM (active)

row,SMILES,Potency
1,Clc1cccc2ccccc12,inactive
2,Clc1ccc(C(OCCN2CCCCC2)c2ccccc2)cc1 (stereo not given),inactive
3,COP(=O)(OC)O/C(=C/Cl)c1cc(Cl)c(Cl)cc1Cl,23.7 µM (active)
4,C=CC[C@]1(O)CC[C@H]2[C@@H]3CCC4=CC(=O)CCC4=C3C=C[C@@]21C,11 µM (active)
5,CCCN(CC1CC1)c1c([N+](=O)[O-])cc(C(F)(F)F)cc1[N+](=O)[O-],31.7 µM (active)
6,ClCC(Br)CBr (stereo not given),inactive
7,COc1cc(Cl)c(OC)cc1Cl,71 µM (active)
8,O=C1c2ccccc2C(=O)C1C(=O)C(c1ccccc1)c1ccccc1,1.38 µM (active)
9,IC(I)=C(I)I,3.56 µM (active)
10,c1ccc(C2CC2)c(OCC2=NCCN2)c1,inactive
11,CCC(COC(=O)c1cc(OC)c(OC)c(OC)c1)(c1ccccc1)N(C)C (stereo not given),15.5 µM (active)
12,O=C(O)C1(c2ccc3c(c2)OC[C@H](Cc2ccc(-c4ccccc4)cc2)[C@H]3O)CCCC1,71 µM (active)
13,CCCCOC(=O)c1ccccc1C(=O)OCc1ccccc1,8.92 µM (active) and 10 µM (active)
14,C/C(=C\c1ccccc1)[N+](=O)[O-],35.6 µM (active)
15,CC(=O)c1cc2c(cc1C)C(C)(C)C(C)CC2(C)C (stereo not given),35.6 µM (active)
16,CCCCC(O)(Cn1cncn1)c1ccc(Cl)cc1Cl (stereo not given),0.71 µM (active)
17,O=C(O)CC(Cl)C(=O)O (stereo not given),inactive
18,COCC(C)N(C(=O)CCl)c1c(C)csc1C (stereo not given),7.96 µM (active)
19,COC(N)=O,inactive
20,Cc1ccc(-c2c(Cl)nc(C#N)n2S(=O)(=O)N(C)C)cc1,11.2 µM (active)
